Shown is part of a subset that was picked to be rich in hits.
VHR inh color: inhibitors of human VHR1 phosphatase (DUSP3). P51452. recombinant VHR phosphatase, colorimetric substrate read-out. inhibition, % at 20 µM. 50,000 compounds, 0.7% hits. AID 1992; in the data active means inhibition above about 60%
Target sequence (P51452 whole entry, looked up): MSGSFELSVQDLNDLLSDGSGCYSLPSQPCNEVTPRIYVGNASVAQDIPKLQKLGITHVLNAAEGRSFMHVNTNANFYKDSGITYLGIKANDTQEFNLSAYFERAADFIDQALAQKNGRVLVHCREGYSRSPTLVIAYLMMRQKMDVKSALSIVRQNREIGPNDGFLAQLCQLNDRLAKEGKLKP
Large screens that a line does not name were inactive.

CC(=O)c1ccc(-n2c(C)ccc2C)cc1	none
CCOC(=O)c1c(N)sc(C)c1-c1ccc(OCC)cc1	none
Cc1ccc(/C(O)=C2\C(=O)C(=O)N(c3nncs3)C2c2cccc(Br)c2)cc1 (stereo unspecified)	none
Cc1ccc(C2=C/C(=C\c3cc([N+](=O)[O-])ccc3Cl)C(=O)O2)cc1	none
COc1ccc(-c2cc(C(=O)OC(C)C)c3cc(Br)ccc3n2)cc1	none
Cc1ccc(-n2nc3ccc(NC(=S)NC(=O)c4ccc(Cl)cc4)cc3n2)cc1	none
Cc1cc(Br)c(-c2ccc(/C=C3/NC(=S)NC3=O)o2)cc1C	VHR inh color 91
Cc1ccc(N2NC(=O)/C(=C/c3ccc(-c4ccc5c(c4)COC5=O)o3)C2=O)cc1C	VHR inh color 85
CCC(=O)N1c2ccccc2NC2=C(C(=O)CC(c3ccc(OC)cc3)C2)C1c1ccccc1 (stereo unspecified)	none
COC(=O)C1=C(C)N(CC(C)C)C(=O)/C1=C\c1cccc([N+](=O)[O-])c1	none
COc1cc(/C=C2\SC(=Nc3ccc(C)c(Cl)c3)NC2=O)ccc1O	VHR inh color 68
COc1ccc(C(=O)Nc2ccc(S(N)(=O)=O)cc2)cc1[N+](=O)[O-]	none
O=C(Nc1ccccc1C(F)(F)F)c1ccc(Cl)cc1Cl	none
CC1(C)C(C(=O)Nc2cccc3ccccc23)C1(C)C	none
O=C(COc1ccc2ccccc2c1)N1CCN(Cc2ccc3c(c2)OCO3)CC1	none
COc1ccc(N2C(=O)C=CC2=O)cc1	none
CCc1ccc(N2C(=O)NC(=O)/C(=C/C=C/c3ccco3)C2=O)cc1	none
O=Cc1ccc(Oc2ncnc3ccccc23)cc1	VHR inh color 97
O=C(O)CSCC(NC(=S)Nc1ccccc1)C(=O)O (stereo unspecified)	none
CCc1c(C)c2ccc(OC(C)=O)c(C)c2oc1=O	none
Cc1ccc(C(=O)O)cc1NC(=O)CCC(=O)O	none
C/C(=N\OCC(=O)N/N=C/c1cc(Br)cc(Br)c1O)c1cccs1	none
N#CC1=C(SCc2ccccc2)NC(=O)C(C#N)C12CCCCC2 (stereo unspecified)	none
C=CCN1C(=O)/C(=C\c2ccc(-c3cccc([N+](=O)[O-])c3)o2)C(=O)NC1=S	none
CC(C)(C)c1ccc(C(=O)O/N=C(\N)c2cccc([N+](=O)[O-])c2)cc1	none
COc1cc(/C=N/n2cnnc2)ccc1OCCOc1ccc(C(C)(C)C)cc1	none
Cc1[nH]c2ccccc2c1/C=C/c1nc2ccccc2c(=O)n1-c1cccc([N+](=O)[O-])c1	VHR inh color 78
Cc1cc(C)cc(-n2c(C)cc(C=C3SC(=S)NC3=O)c2C)c1	none
C=CCSC1=C(C#N)C2(CCCCC2)C(C#N)C(=O)N1 (stereo unspecified)	none
CCOc1ccccc1NC(=O)c1c(NC(=O)Cc2ccccc2)sc2c1CCCCC2	none
C=CCN1C(=O)/C(=C\c2ccc(Br)cc2)C(=O)NC1=S	none
O=C1OC(c2ccccc2)=C/C1=C/c1ccc(-c2ccc([N+](=O)[O-])cc2Br)o1	none
C=CCN1C(=O)/C(=C\c2cn(C)c3ccccc23)C(=O)NC1=S	none
CCOC(=O)c1c(N)sc2c1CCN(Cc1ccccc1)C2	VHR inh color 96
Cc1ccc(-c2ccccc2)n1-c1ccc(Cl)c(C(=O)O)c1	none
CCOC(=O)c1ccc(NC(=O)/C(=C/c2ccccc2)c2ccccc2)cc1	none
Cc1ccc(N=C2NC(=O)/C(=C/c3cccc(O)c3)S2)cc1Cl	none
O=C(COc1ccccc1Cl)Nc1ccc2nn(-c3ccccc3)nc2c1	none
CCCOC(=O)c1ccc(NC(=O)c2cccc(OCc3ccccc3)c2)cc1	none
Cc1cc(Cl)ccc1OCC(=O)O/N=C(\N)c1ccc(Br)cc1	none
Cc1ccc(C=C2C(=O)NC(=S)N(c3ccccc3F)C2=O)s1	none
CC(=O)Nc1ccc(S(=O)(=O)Nc2cc(C)cc(C)c2)cc1	none
CC(=O)CCc1oc2ccc(Cl)cc2c1-c1ccc(C)o1	none
COc1cc(N)ccc1-n1c(C)ccc1C	VHR inh color 70
Cc1ccc([N+](=O)[O-])cc1/C=C1/C=C(c2ccccc2)OC1=O	VHR inh color 96
N#Cc1c(-c2ccc(F)cc2)c(C#N)c2nc3ccccc3n2c1N	none
O=C1NC(=S)N(c2ccccc2)C(=O)/C1=C/c1cc(Br)c(O)c(Br)c1	none
C=CCOc1ccc(Cl)cc1/C=C1/C(=N)N2N=C(CCC)SC2=NC1=O	VHR inh color 108
C=CCN1C(=O)/C(=C\c2cn(Cc3ccc([N+](=O)[O-])cc3)c3ccccc23)C(=O)NC1=S	VHR inh color 83
Cc1ccc(C(=O)Nc2sc3c(c2C(=O)N2CCC(C(N)=O)CC2)CCCC3)cc1	none
CCOc1cc(/C=N/NC(=O)c2cc(-c3ccc4ccccc4c3)n[nH]2)ccc1O	none
COc1ccc(C(=O)c2ccc(OC)c(N)c2)cc1N	none
O=C1NC(=S)N(c2ccccc2)C(=O)/C1=C/c1ccco1	VHR inh color 67
C=CCN1C(=O)/C(=C\c2ccc(C)o2)C(=O)NC1=S	none
NC(=O)C(=O)Nc1cccc2ccccc12	none
COC(=O)C1=NN(C(C)=O)C2C(=O)N(c3cccc(C)c3)C(=O)C12 (stereo unspecified)	none
N#CC1=C(N)Oc2c(ccc3cccnc23)C1c1ccc(Cl)cc1Cl (stereo unspecified)	none
C=CCN1C(=O)/C(=C/c2ccccc2Cl)C(=O)NC1=S	none
O=C1NC(=S)N(c2ccccc2)C(=O)/C1=C/c1ccc(Cl)cc1Cl	none
Cc1ccc(C(=O)O)cc1-n1c(C)ccc1C	none
O=C1NC(=O)N(c2ccc(Cl)cc2)C(=O)/C1=C/c1ccc(Br)o1	none
Cc1ccc(C)n1-c1ccc(Cl)cc1C(=O)O	VHR inh color 85
Cc1cccc(N2C(=O)NC(=O)/C(=C/c3ccc(Br)o3)C2=O)c1	none
CCC(CC)NCc1c[nH]c2ccccc12	none
CCn1cc(C=C2C(=O)NC(=S)NC2=O)c2ccccc21	VHR inh color 76
O=C(/C=C/c1ccc(Cl)cc1)Nc1ccc(Cc2ccncc2)cc1	none
c1ccc2c(CNC34CC5CC(CC(C5)C3)C4)c[nH]c2c1	VHR inh color active
CC(C)(C)c1ccc(OC(=O)c2cccs2)cc1	none
CCSc1nnc(NC(=O)C(CC)c2ccccc2)s1 (stereo unspecified)	none
CCOc1ccc2c(=O)c(Oc3ccc(OC)cc3)c(C(F)(F)F)oc2c1	none
CCCNC(=O)c1sc2ccccc2c1Cl	none
COC(=O)COc1ccc(/C=C2\C(=O)NC(=S)N(c3ccc(OC)cc3)C2=O)cc1OC	none
O=C(O)CC(Cc1ccccc1)C(=O)O (stereo unspecified)	none
O=C1NC(=S)N(c2ccccc2F)C(=O)/C1=C/c1ccc(Sc2ccccc2)o1	none
COc1ccc(-c2nc3cc(N)ccc3o2)cc1OC	none
COc1ccc(OC)c(NC(=O)c2ccc(CN(c3ccc(C)c(C)c3)S(C)(=O)=O)cc2)c1	none
CN1C(=O)C2(OCCO2)c2cc([N+](=O)[O-])ccc21	none
Cc1ccc(C(=O)Nc2sc3c(c2C(=O)N2CCC(C)CC2)CCCC3)cc1	VHR inh color 87
Cc1cc(OCC(=O)NCCCN2CCOCC2)ccc1Br	none
CCCOc1cccc(C(=O)Nc2cccc(C(=O)Nc3ccccc3C(=O)O)c2)c1	none
Cc1ccc(N2CCN(C(=S)c3ccc(-c4cccc([N+](=O)[O-])c4)o3)CC2)cc1	VHR inh color 91
CCOC(=O)C1=C(C)N=c2s/c(=C\c3ccc([N+](=O)[O-])o3)c(=O)n2C1c1ccc(C)cc1 (stereo unspecified)	none
COc1ccc(CN2C(=O)C3C(c4ccc(Cl)cc4)OC4(C(=O)c5ccccc5C4=O)C3C2=O)cc1 (stereo unspecified)	none
CCOc1cc(OCC)cc(C(=O)Nc2cccc3ccccc23)c1	none
Cc1ccc([N+](=O)[O-])cc1-c1ccc(/C=C2/C(=O)NN(c3ccc(Cl)cc3)C2=O)o1	VHR inh color 74
Cc1ccc(-c2ccccc2)n1-c1ccc(O)c(C(=O)O)c1	VHR inh color 99

High-throughput results deposited in PubChem BioAssay by Sanford-Burnham Center for Chemical Genomics.
